ELG1 genotoxic: qHTS screen for small molecules that induce genotoxicity in human embryonic kidney (HEK293T) cells expressing luciferase-tagged ELG1. HEK293T ELG1-luciferase reporter, luminescence, 16 h. Potency, µM (titrated, usually from 46 µM), without a hit: top-dose activity change, positive = activation, actives largely listed as activators. hit rate 1.3% among 330,000. AID 504466, 2011; note: % of control where 0% means no effect; nearly all actives have a fitted effect of over 60% in size
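ELG1-luciferase HEK293T cells, 2,000/well; compound pinned in; 16 hr, 37 °C, 5% CO2; ONE-Glo, 30 min RT; luminescence on CCD imager.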
SMN2 splice enh: qHTS Assay for Enhancers of SMN2 Splice Variant Expression. HEK293 SMN2-luciferase splicing reporter, luminescence, 30-36 h. Potency, µM (series often up to 46.1 µM), without a hit: top-dose activity change, positive = activation, actives largely listed as activators. hit rate 2.8% among 210,000; note: % of control where 0% means no effect; nearly all actives have a fitted effect of over 55% in size
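qHTS luciferase splicing reporter: luminescence rises when SMN2 exon 7 is included in transfected HEK293 cells. Compound exposure lasted 30-36 h at 37C, with 4.5 mM final sodium butyrate as control, followed by a ONE-Glo read.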
FLuc counter: qHTS profiling assay for firefly luciferase inhibitor/activator using purifed enzyme and Km concentrations of substrates (counterscreen for miR-21 project); hit rate 6.9% among 360,000; purified FLuc, Km substrates, luminescence inhibition; AID 588342, 2011; Potency, µM (highest dose often 57.5 µM), inactives show top-dose activity change, negative = inhibition, most hits filed as inhibitors;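 note: plate controls were vehicle for no effect and reference inhibitor for full effect; nearly all actives have a fitted effect of over 55% in size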
Target sequence (P08659 whole entry, looked up): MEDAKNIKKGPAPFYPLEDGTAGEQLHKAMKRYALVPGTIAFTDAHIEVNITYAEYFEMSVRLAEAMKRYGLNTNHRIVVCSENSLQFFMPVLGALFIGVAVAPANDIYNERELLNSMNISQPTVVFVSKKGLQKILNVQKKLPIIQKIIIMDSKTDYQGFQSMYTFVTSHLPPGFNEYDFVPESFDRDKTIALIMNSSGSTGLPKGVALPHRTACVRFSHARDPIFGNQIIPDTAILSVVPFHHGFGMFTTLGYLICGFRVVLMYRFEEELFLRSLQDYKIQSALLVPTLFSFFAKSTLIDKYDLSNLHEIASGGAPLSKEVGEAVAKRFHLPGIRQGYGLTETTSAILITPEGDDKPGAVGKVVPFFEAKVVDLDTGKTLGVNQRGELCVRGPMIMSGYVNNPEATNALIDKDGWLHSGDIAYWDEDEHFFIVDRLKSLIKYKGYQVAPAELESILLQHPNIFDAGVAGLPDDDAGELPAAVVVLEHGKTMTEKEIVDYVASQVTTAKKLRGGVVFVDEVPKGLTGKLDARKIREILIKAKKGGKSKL
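Biochemical qHTS of compounds, final roughly 60 µM downward over six points, against 10 nM purified firefly luciferase using Km concentrations of substrates (10 uM D-luciferin, 10 uM ATP) in Tris acetate pH 7.5 buffer; luminescence output.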
Rab9 prom act: qHTS Assay for Rab9 Promoter Activators | Huh7 Rab9 promoter-luciferase reporter, luminescence, 24 h | hit rate 2.8% among 320,000 | AID 485297, 2010 | Potency, µM (doses to about 9.22 µM), for inactives: at the highest dose activation, negative = inhibition, usual class: activators; note: % of control where 0% means no effect; nearly all actives have a fitted effect of over 60% in size
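Huh7 cells stably carrying Rab9 promoter–luciferase reporter, plated 1500 cells/well, compound added after 2 h and incubated 24 h at 37 °C; luciferase luminescence then read after 10 min with detection reagent.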
NPC1 promoter act: qHTS Assay for NPC1 Promoter Activators. Huh7 NPC1 promoter luciferase reporter, 24 h. Potency, µM (highest dose often 9.22 µM), inactives show top-dose activation, most hits filed as activators. hit rate 2.4% among 320,000; note: % of control where 0% means no effect; nearly all actives have a fitted effect of over 60% in size
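Quantitative HTS used a cell-based reporter: Huh7 cells stably bearing the NPC1 promoter upstream of luciferase were treated with compounds for 24 h, and promoter activation was read as luminescence.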
The depositor's hits bear a star; [ ] = another dose, or the depositor's remark. Compounds with a hit are over-represented: about 7.4% of the library has one in this group of screens. Calls come from the whole dose curve; as a rule, active = well fitted curve in the direction sought with a large enough effect; inconclusive = small, poorly fitted or top-dose-only effect, or another doubt; inactive = no such curve, though single readings can be large; an effect the other way counts as inactive or inconclusive. Potency is the fitted concentration of half-maximal effect.

For CCOC(=O)c1sc(=S)n(-c2ccc3c(c2)OCO3)c1N the results were ELG1 genotoxic -4.5%, SMN2 splice enh -24.9%, FLuc counter -18.0%, Rab9 prom act -10.1% and NPC1 promoter act -0.2%.
Screening COc1cccc(NC(=O)CNC(=O)c2ccccc2)c1 returned ELG1 genotoxic inconclusive, SMN2 splice enh 22.1%, FLuc counter -21.1%, Rab9 prom act 24.7% and NPC1 promoter act 18.5%.
For O=C1NC2(CCCCC2)C(=O)N1/N=C/c1ccccc1Br the results were ELG1 genotoxic inconclusive, SMN2 splice enh inconclusive, FLuc counter inconclusive, Rab9 prom act inconclusive and NPC1 promoter act 10.9%.
Screening COc1ccc(-c2cccc(C(=O)Nc3ccc(C)cc3)c2)cc1 returned ELG1 genotoxic 0.5%, SMN2 splice enh -0.5%, FLuc counter -17.8%, Rab9 prom act 3.2% and NPC1 promoter act -3.8%.
Nc1ccc2nc(-c3cc(Cl)c(N)c(Cl)c3)[nH]c2c1 was read as ELG1 genotoxic inconclusive, SMN2 splice enh 15.8µM*, FLuc counter 6.01µM*, Rab9 prom act 3.16µM* and NPC1 promoter act inconclusive.
`O=C(COC(=O)c1cc(S(=O)(=O)N2CCOCC2)ccc1O)Nc1ccc2c(c1)OCO2` gave ELG1 genotoxic -0.1%.
COc1ccc(/C=C(\NC(=O)c2ccc(OC)cc2)C(=O)Nc2cccc(C(=O)O)c2)cc1 was read as ELG1 genotoxic 4.1%, FLuc counter -1.9%, Rab9 prom act 4.1% and NPC1 promoter act -0.8%.
For O=C(CNC(=O)C1CCCCC1)OCC(=O)c1ccc(F)cc1 the results were ELG1 genotoxic -0.2%, FLuc counter -0.1%, Rab9 prom act -9.8% and NPC1 promoter act 8.3%.
For COc1ccc(-c2cn3c(n2)sc2cc(C(=O)Nc4ccc(F)cc4Cl)ccc23)cc1 the results were SMN2 splice enh inconclusive and FLuc counter 19µM*.
For COc1ccc(N/C=C/C(=O)C(C)(C)C)cc1 the results were ELG1 genotoxic 10.0%, FLuc counter 12µM*, Rab9 prom act -3.5% and NPC1 promoter act -0.3%.
Screening COc1cc(C2NC(=S)NC3=C2CCc2ccccc23)cc(OC)c1OC (stereo not drawn) returned ELG1 genotoxic 2.8%, SMN2 splice enh 4.6%, FLuc counter -1.8%, Rab9 prom act -3.6% and NPC1 promoter act -0.6%.
For Cc1ccc(C)c(NC(=S)c2ccccn2)c1 the results were ELG1 genotoxic 14.7%, SMN2 splice enh 16.6%, FLuc counter 16.9µM*, Rab9 prom act 23.2% and NPC1 promoter act 20.5%.
COc1ccc(CNC(=O)c2csc(Cc3ccccc3)n2)cc1 was read as ELG1 genotoxic 7.3%, SMN2 splice enh inconclusive, FLuc counter 19µM*, Rab9 prom act 18.8% and NPC1 promoter act 3.6%.
`CCOC(=O)c1c(NC(=O)COc2cccc(C(F)(F)F)c2)sc2c1CCCCC2` gave SMN2 splice enh -5.9% and FLuc counter -14.8%.
`COc1cccc(NC(=O)CSc2ccccn2)c1` gave ELG1 genotoxic inconclusive, SMN2 splice enh inconclusive, FLuc counter 15.1µM*, Rab9 prom act inconclusive and NPC1 promoter act inconclusive.
For CC(C)C(=O)Nc1ccc(NC(=O)c2cccs2)cn1 the results were ELG1 genotoxic 18.4µM*, SMN2 splice enh 7.1%, FLuc counter inconclusive, Rab9 prom act inconclusive and NPC1 promoter act inconclusive.
For CC(=O)N(C)c1ccc(NC(=O)N2CCOCC2)cc1 the results were ELG1 genotoxic 3.4%, FLuc counter -0.6%, Rab9 prom act -2.2% and NPC1 promoter act -2.2%.
For O=C(O)c1ccc(/C=N/N2CCN(c3ccccc3)CC2)cc1 the results were ELG1 genotoxic 15.2%, FLuc counter 4.26µM*, Rab9 prom act 1.41µM* and NPC1 promoter act 1.12µM*.
COc1ccccc1CNC(=O)c1ccc2nc(N3CCOCC3)sc2c1 was read as ELG1 genotoxic 0.0%, FLuc counter -2.3%, Rab9 prom act 1.1% and NPC1 promoter act -0.6%.
`O=C(Nc1nc2ccccc2s1)c1ccccc1` gave ELG1 genotoxic 1.03µM*, SMN2 splice enh 3.55µM*, FLuc counter 1.69µM*, Rab9 prom act 0.447µM* and NPC1 promoter act 1µM*.
`O=C(Nc1cc(-c2ccccc2)[nH]n1)c1ccc(Cl)cc1` gave ELG1 genotoxic inconclusive, FLuc counter 10.7µM*, Rab9 prom act 3.16µM* and NPC1 promoter act 2µM*.
For CCCc1cc(=O)n2[nH]c(C)nc2n1 the results were ELG1 genotoxic 2.5%, SMN2 splice enh 11.0%, FLuc counter 0.3%, Rab9 prom act 3.5% and NPC1 promoter act 0.1%.
For Nc1cc(Cl)ccc1Oc1ccccc1 the results were ELG1 genotoxic 3.1%, SMN2 splice enh -0.7%, FLuc counter -17.3%, Rab9 prom act -1.4% and NPC1 promoter act -2.2%.
`CCCc1cc(C(=O)Nc2ccc(C)cc2)no1` gave ELG1 genotoxic inconclusive, SMN2 splice enh 8.4%, FLuc counter 3.38µM*, Rab9 prom act 4.47µM* and NPC1 promoter act inconclusive.
Screening O=C(O)c1ccc(N/C(=N\S(=O)(=O)c2ccc(Cl)cc2)c2ccccc2)cc1 returned ELG1 genotoxic 1.7%, FLuc counter -17.7%, Rab9 prom act -1.2% and NPC1 promoter act -2.9%.
`C=CCOC(=O)c1c(C)nc2cc3c(cc2c1C)OCO3` gave ELG1 genotoxic 7.0%, SMN2 splice enh inconclusive, FLuc counter 16.9µM*, Rab9 prom act 24.3% and NPC1 promoter act 18.6%.
For CCN(C(=O)CSc1nc2ccccc2n1C)C1CCS(=O)(=O)C1 (stereo not drawn) the results were ELG1 genotoxic -0.3%, FLuc counter 2.2%, Rab9 prom act 0.2% and NPC1 promoter act -1.4%.
Screening COc1ccccc1/C=C/c1nc(C#N)c(NC2CCCCC2)o1 returned SMN2 splice enh 3.5% and FLuc counter inconclusive.
Screening C/C(CC(=O)N1CCN(C=O)CC1)=N\NC(=O)c1cc2ccccc2cc1O returned ELG1 genotoxic 0.2%, SMN2 splice enh 15.7%, FLuc counter 21.3µM*, Rab9 prom act -5.1% and NPC1 promoter act -3.1%.
O=C(c1cc(-c2ccc(Cl)cc2Cl)on1)N1CCCC1 was read as ELG1 genotoxic 2.91µM*, FLuc counter 0.426µM*, Rab9 prom act 1µM* and NPC1 promoter act 0.891µM*.
For Cc1nnc(C)n1/N=C/c1cccc([N+](=O)[O-])c1 the results were ELG1 genotoxic 3.0%, SMN2 splice enh 1.7%, FLuc counter -2.2%, Rab9 prom act -1.1% and NPC1 promoter act -8.1%.

Screens deposited in PubChem BioAssay by National Center for Advancing Translational Sciences (NCATS).
